Data: the supplement of paper PMC3898565
± gives the uncertainty stated by the source.

Tested on: U87
Test: cell viability relative to vehicle control; higher = less growth inhibition (less active)
Settings: 10 µM; 72 h
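Note: viable cell number estimated from Alamar Blue fluorescence read at 560/90, part of a single-dose primary screen of an FDA-approved drug library.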

| SMILES | cell viability [%] |
| --- | --- |
| NC(=O)c1cccnc1 | 104.5 ± 1 |
| Cc1cn([C@H]2C=C[C@@H](CO)O2)c(=O)[nH]c1=O | 105 ± 3 |
| Cn1c(NCCN(CCO)CCCc2ccc([N+](=O)[O-])cc2)cc(=O)n(C)c1=O | 102 ± 3.1 |
| C[C@@H](O)[C@H]1C(=O)N2C(C(=O)O)=C(S[C@@H]3CN[C@H](C(=O)N(C)C)C3)[C@H](C)[C@H]12 | 106.4 ± 0.79 |
| CCOC(=O)C1=C(C)NC(C)=C(C(=O)OCC)C1c1ccccc1/C=C/C(=O)OC(C)(C)C | 98.85 ± 0.96 |
| CCC(=O)NS(=O)(=O)c1ccc(-c2c(-c3ccccc3)noc2C)cc1 | 108.7 ± 0.37 |
| CS(=O)(=O)c1ccc(C2=C(c3ccccc3)C(=O)OC2)cc1 | 107.7 ± 0.87 |
| O=[N+]([O-])c1cccc2cn[nH]c12 | 107 ± 1.1 |
| CC[C@]1(O)C[C@H]2CN(CCc3c([nH]c4ccccc34)[C@@](C(=O)OC)(c3cc4c(cc3OC)N(C=O)[C@H]3[C@@](O)(C(=O)OC)[C@H](OC(C)=O)[C@]5(CC)C=CCN6CC[C@]43[C@@H]65)C2)C1 | 25.9 ± 3.1 |
| NC(N)=NC(=O)c1nc(Cl)c(N)nc1N | 93.54 ± 0.1 |
| CCN1CCN(c2cc3c(cc2F)c(=O)c(C(=O)O)cn3C2CC2)CC1 | 109 ± 1.3 |
| CC(COc1ccccc1Cc1ccccc1)N1CCCCC1 (centres undefined) | 102.4 ± 0.48 |
| Nc1nc(Cl)nc2c1ncn2[C@H]1C[C@H](O)[C@@H](CO)O1 | 35.4 ± 1.4 |
| COc1ccc(/C=C/C(=O)Nc2ccccc2C(=O)O)cc1OC | 104 ± 1.1 |
| CCc1oc2ccccc2c1C(=O)c1cc(Br)c(O)c(Br)c1 | 107.7 ± 0.81 |
| COc1cc(C[C@@H](CO)[C@H](CO)Cc2ccc(O)c(OC)c2)ccc1O | 96.4 ± 14 |
| CN(C)CCc1c[nH]c2ccc(C[C@H]3COC(=O)N3)cc12 [Zolmitriptan] | 105 ± 1.6 |
| CC(=O)O[C@]1(C(C)=O)CC[C@H]2[C@@H]3C=C(C)C4=CC(=O)CC[C@]4(C)[C@H]3CC[C@@]21C | 101 ± 1.2 |
| CCN1CCC[C@H]1CNC(=O)c1c(O)c(Cl)cc(Cl)c1OC [Raclopride] | 99.9 ± 6.5 |
| C[C@]12C=CC(=O)C=C1CC[C@@H]1[C@@H]2[C@@H](O)C[C@@]2(C)[C@H]1CC[C@]2(O)C(=O)COC(=O)CCC(=O)O | 104 ± 0.49 |

| SMILES | cell viability [%] |
| --- | --- |
| COc1cc([C@@H]2c3cc4c(cc3[C@@H](O[C@@H]3O[C@@H]5CO[C@@H](C)O[C@H]5[C@H](O)[C@H]3O)[C@H]3COC(=O)[C@H]23)OCO4)cc(OC)c1O [Etoposide] | 70.5 ± 4.8 |
| c1cnc(N2CCN(Cc3ccc4c(c3)OCO4)CC2)nc1 [Piribedil] | 108.4 ± 0.77 |
| Cc1c(O)c(=O)ccn1C | 102 ± 5.2 |
| CCOC(=O)N1CCC(=C2c3ccc(Cl)cc3CCc3cccnc32)CC1 | 102 ± 2.4 |
| CC[C@@]1(O)C(=O)OCc2c1cc1n(c2=O)Cc2cc3c(CN(C)C)c(O)ccc3nc2-1 | 24.1 ± 2 |
| COc1cc2nc(N(C)CCCNC(=O)C3CCCO3)nc(N)c2cc1OC (centres undefined) | 101 ± 1.4 |
| COc1cc(C)c(Cc2cnc(N)nc2N)cc1OC | 100 ± 1.7 |
| N[C@@H]1CONC1=O | 96.3 ± 5 |
| CC(Oc1c(Cl)cccc1Cl)C1=NCCN1 (centres undefined) | 113 ± 11 |
| CCC(=O)O[C@]1(C(=O)SCF)[C@H](C)C[C@H]2[C@@H]3C[C@H](F)C4=CC(=O)C=C[C@]4(C)[C@@]3(F)[C@@H](O)C[C@@]21C | 105 ± 2.2 |
| CC(=O)Nc1ccc(CC(=O)O)cc1 | 100 ± 1.1 |
| CC(C)NCC(O)COc1ccc(COCCOC(C)C)cc1 (centres undefined) | 104 ± 2.4 |
| CC(=O)NCCCCCCNC(C)=O | 103.9 ± 0.65 |
| CC(=O)O[C@@]12CO[C@@H]1C[C@H](O)[C@@]1(C)C(=O)[C@H](O)C3=C(C)[C@@H](OC(=O)[C@H](O)[C@@H](NC(=O)OC(C)(C)C)c4ccccc4)C[C@@](O)([C@@H](OC(=O)c4ccccc4)[C@H]21)C3(C)C | 45.2 ± 1.5 |
| CC(C(=O)O)c1ccc(-c2ccccc2)c(F)c1 (centres undefined) [Flurbiprofen] | 105 ± 12 |
| CO[C@H]1/C=C/O[C@@]2(C)Oc3c(C)c(O)c4c(c3C2=O)C2=NC3(CCN(CC(C)C)CC3)NC2=C(NC(=O)/C(C)=C\C=C\[C@H](C)[C@H](O)[C@@H](C)[C@@H](O)[C@@H](C)[C@H](OC(C)=O)[C@@H]1C)C4=O | 104 ± 2.1 |
| Oc1ccc(/C=C/c2cc(O)cc(O)c2)cc1 [resveratrol] | 100.5 ± 0.97 |
| C[C@]12C[C@H](O)[C@H]3[C@@H](CCC4=CC(=O)CC[C@@]43C)[C@@H]1CC[C@@H]2C(=O)CO | 105 ± 1.5 |
| N[C@@H](C(=O)N[C@@H]1C(=O)N2C(C(=O)O)=C(CSc3cn[nH]n3)CS[C@H]12)c1ccc(O)cc1 | 105 ± 2.1 |
